PLAP activator: PLAP enzyme activators, biochemical, luminescence, HTS; purified PLAP enzyme, luminescent substrate read-out; stronger effect = higher value; actives 1.2% (n = 96,000); activation fold at 20 µM; Alkaline phosphatase, placental type (Homo sapiens), P05187; in the data active = activation fold above about 2
CYP2C9 act: human CYP2C9 activators, primary screen, biochemical, luminescence | recombinant CYP2C9, luciferin-H conversion; stronger effect = higher value; factor 1 = untreated enzyme, 0 = blocked | actives 1.4% (n = 96,000) | activation factor at 5 µM | Cytochrome P450 2C9 (Homo sapiens), P11712;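 active = activation factor of 2 or more for CYP2C9 at a 5 µM dose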;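 also: 0 = sulfaphenazole-blocked wells and 1 = vehicle-only wells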
CYP2C19 inh: blockers of cytochrome P450 2C19 activity – biochemical, luminescence, ADME assay, primary screen; P33261; actives 21% (n = 96,000); CYP2C19 Supersomes, luciferin-H EGE luminescence, 30 min; inhibition, % at 5 µM;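 active = CYP2C19 inhibition above a set limit at 5 µM in the primary screen, cut at about 50% in these data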;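 also: plate controls were negative control wells for no effect and 2.5 mM tranylcypromine positive control for full effect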
Target sequence (P33261 whole entry, looked up): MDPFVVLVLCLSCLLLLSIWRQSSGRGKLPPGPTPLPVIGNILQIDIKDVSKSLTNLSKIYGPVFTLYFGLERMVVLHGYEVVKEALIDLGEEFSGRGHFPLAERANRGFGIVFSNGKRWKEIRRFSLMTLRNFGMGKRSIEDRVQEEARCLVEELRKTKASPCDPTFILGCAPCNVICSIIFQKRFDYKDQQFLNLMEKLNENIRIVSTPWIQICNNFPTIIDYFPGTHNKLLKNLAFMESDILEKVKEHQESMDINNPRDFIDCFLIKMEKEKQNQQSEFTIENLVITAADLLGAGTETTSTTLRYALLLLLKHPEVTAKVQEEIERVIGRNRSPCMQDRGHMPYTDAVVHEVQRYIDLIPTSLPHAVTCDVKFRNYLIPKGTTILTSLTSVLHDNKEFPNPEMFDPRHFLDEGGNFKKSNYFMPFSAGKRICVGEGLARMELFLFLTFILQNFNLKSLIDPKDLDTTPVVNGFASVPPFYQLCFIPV
CYP2C9 inhib: blockers of cytochrome P450 2C9 activity – biochemical, luminescence, ADME assay, primary screen; actives 20% (n = 96,000); CYP2C9 Supersomes, luciferin-H conversion; P11712; inhibition, % at 5 µM; AID 777, 2007;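 active = blocking of liver enzyme CYP2C9 beyond about 50% at 5 µM, limit read from the data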
CYP2C19 activ: human CYP2C19 activators, primary screen, biochemical, luminescence. Cytochrome P450 2C19 (Homo sapiens), P33261. activation factor at 5 µM. 96,000 tested, under 10 active. recombinant CYP2C19, luciferin-H EGE luminescence; stronger effect = higher value; 0 = fully inhibited enzyme, 1 = untreated enzyme;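 active = activation factor of at least 2 at 5 µM in the primary screen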;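 also: 0 = wells with 2.5 mM tranylcypromine and 1 = vehicle-only wells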
Active calls of the source: *. Hits are enriched below; roughly 31% of the tested compounds scored in any of these assays.

SMILES	PLAP activator	CYP2C9 act	CYP2C19 inh	CYP2C9 inhib	CYP2C19 activ
Cc1ccc(S(=O)(=O)N/N=C/c2cnn(C)c2C)cc1	0.8	0.6	32	37	0.7
COC(=O)c1ccc(C2C(C(=O)OCC(C)C)=C(C)N=C3SCCC(=O)N32)cc1 (stereo unspecified)	1.3	0.4	76*	62*	0.2
O=C(NNC(=O)C(c1ccccc1)c1ccccc1)c1cccs1	1.9	0.1	56*	91*	0.4
NC(=O)C1CCN(c2nnnn2-c2ccccc2)CC1	1	0.9	42	10	0.6
CCC(C)[C@H](NC(=O)NCCCc1ccccc1)C(=O)OC (stereo partly specified)	1.1	0.9	19	5	0.8
O=C(CSc1ncnc2c1oc1ccccc12)Nc1ccccc1C(F)(F)F	1	0.2	44	85*	0.6
Cn1c(=O)n(C)c2cc([N+](=O)[O-])c(N3CCN(S(=O)(=O)c4ccc(C(C)(C)C)cc4)CC3)cc21	1.2	0.4	29	62*	0.7
COc1cc(Cl)cc(NC(=O)CCN2CCN(C)CC2)c1	1	1.1	-11	-13	1.1
O=[N+]([O-])c1ccc(N2CCC(=NOCc3ccc(Cl)cc3)CC2)cc1	0.8	0.6	19	40	0.8
O=C(CSc1nccn1-c1cccc(Cl)c1)Nc1ccc2c(c1)OCCO2	0.8	0.3	66*	66*	0.3
CCN(C1CCCCC1)S(=O)(=O)c1ccc(S(=O)(=O)N(CC(=O)Nc2ccccc2)C2CC2)cc1	0.6	0.3	-14	68*	1.1
CCCS(=O)(=O)c1c(S(=O)(=O)CCC)c2cnccn2c1C(=O)c1ccc(Cl)cc1	1.6	0.9	2	6	1
O=C(c1ccccc1)N1CC(COc2ccccc2)OC(c2ccco2)O1 (stereo unspecified)	1.2	0.6	88*	40	0.1
CSc1nc(C)cc(NC(N)=O)n1	0.9	1.1	7	-11	0.9
NS(=O)(=O)c1ccc(CCNc2cc(=O)n(Cc3ccc(F)cc3)c(=O)[nH]2)cc1	0.7	0.9	2	9	1
CCOC(=O)c1sc(NC(C)=O)nc1C	1	0.9	8	12	0.9
CCOC(=O)c1cccc(NC(=O)C(C)N2C(=O)c3ccccc3C2=O)c1 (stereo unspecified)	1.1	0	57*	97*	0.4
C/C=C/Cn1c(N(C)Cc2ccccc2)nc2c1c(=O)[nH]c(=O)n2C	1.3	0.9	-9	9	1.1
CCC(=O)c1ccccc1OCCSc1nc(C)cc(=O)[nH]1	1	0.5	72*	45	0.3
Cc1cc2c(c(=O)n1Cc1cccnc1)C(c1cccs1)C(C#N)=C(N)O2 (stereo unspecified)	0.9	0.7	16	31	0.8
CC(C)C(=O)NC(=S)Nc1ccc(S(=O)(=O)NC(C)(C)C)cc1	1	0.5	37	50*	0.6
O=C(O)CCCC(=O)NCCCCc1ccccc1	1.2	1	-2	2	1
Cc1nc2ccccc2n1C1CC(=O)N(N(C)C)C1=O (stereo unspecified)	0.8	0.9	-2	9	1
C/C(=N/NC(=O)c1ccoc1C)C12CC3CC(CC(C3)C1)C2	1.1	0.9	57*	12	0.4
Cc1cccc(C(=O)O/N=C(\N)Cc2ccc([N+](=O)[O-])cc2)c1	0.8	0.6	84*	37	0.2
SMILES	PLAP activator	CYP2C9 act	CYP2C19 inh	CYP2C9 inhib	CYP2C19 activ
Cc1cc(OCCSc2nnc(-c3cccs3)n2C)ccc1Cl	0.8	0.6	62*	40	0.4
COc1cc(C)c(S(=O)(=O)N2CCCC2)cc1C	1	1.5	88*	-46	0.1
Cc1ccc2cc(COC(=O)c3ccncc3)c(=O)[nH]c2c1	1.1	0.3	92*	66*	0.1
CN(C(=O)C1CCCO1)c1nnc(-c2ccncc2)s1 (stereo unspecified)	0.9	0.9	98*	14	0
Brc1ccc(-c2nnc3ccc(N4CCN(c5ccccc5)CC4)nn23)cc1	1	0.8	10	25	0.9
CC(C)Nc1nc(SCC(=O)Nc2ccccc2)nc(N2CCOCC2)n1	0.8	0.2	82*	84*	0.2
CC(C)(C)C(=O)c1no[n+]([O-])c1/C(=N/O)C(C)(C)C	1.2	0.9	59*	12	0.4
CNC(=S)N(Cc1ccc(OC)cc1)C1CC(=O)N(c2ccc(Cl)cc2)C1=O (stereo unspecified)	1	0.7	63*	30	0.4
O=C(NCc1cccnc1)C1c2ccccc2C(=O)N1C1CCCC1 (stereo unspecified)	1	0.7	75*	32	0.3
CC(CCc1ccccc1)NC(=O)c1nnc(Cc2ccc(Cl)cc2)o1 (stereo unspecified)	0.9	0.8	16	15	0.8
O=C(Nc1ccc(S(=O)(=O)Nc2nccs2)cc1)c1cc(-c2ccccc2Cl)nc2ccccc12	1.4	0.5	18	52*	0.8
C=CCn1c(=O)c2ccccc2n2c(SCc3nc(N)nc(Nc4ccccc4C)n3)nnc12	1.4	0.7	20	32	0.8
COc1ccc(S(=O)(=O)N2CCN(S(=O)(=O)c3ccc(C(F)(F)F)cc3)CC2)cc1C	1	1	3	4	1
Cc1cc(C)cc(OCC(=O)N(Cc2cccs2)C2CCS(=O)(=O)C2)c1 (stereo unspecified)	1.7	0.5	82*	54*	0.2
Cc1ccc([N+](=O)[O-])cc1N/C=C1\CCc2ccccc2C1=O	1	1	-9	0	1.1
CC(=O)c1cc(C)ccc1OC(=O)c1ccco1	0.9	1.1	2	-7	1
CCOC(=O)c1[nH]c(C)c(C(=O)NCc2cccnc2)c1C	0.9	1.2	0	-17	1
Cc1cccc(NC(=O)c2ccc(C3SCC(=O)N3CCc3ccccc3)cc2)c1C (stereo unspecified)	1.9	0.1	82*	89*	0.2
COc1cccc(-c2nc(CS(=O)(=O)CC(=O)Nc3cccc(C)c3C)c(C)o2)c1	0.9	1	1	1	1
COc1ccc(Br)cc1C1CC(=O)N2CN(Cc3ccccc3)CSC2=C1C#N (stereo unspecified)	1.1	0.1	70*	94*	0.3
CC(C)[C@H](NC(=O)Nc1ccc(Oc2ccccc2)cc1)C(=O)O	1.4	0.7	0	29	1
Nn1c(N2CCCCC2)nc2ccccc21	0.8	1.1	16	-12	0.8
Cc1cccc(N2CCCn3c2nc2c3c(=O)n(CCN3CCOCC3)c(=O)n2C)c1	1.2	0.8	12	24	0.9

From PubChem BioAssay
